# Laboratory results from PubChem BioAssay (NCATS).
# Unmarked numbers belong to inactive results. Inconclusive results are not listed. The source made the active and inactive calls. Calls follow the shape of the dose curve; as a rule, active = well fitted curve in the direction sought with a large enough effect; inconclusive = small, poorly fitted or top-dose-only effect, or another doubt; inactive = no such curve, though single readings can be large; an effect the other way counts as inactive or inconclusive.
# Target: Arylsulfatase A (Homo sapiens) (UniProt P15289)
# Assay: qHTS screen for enhancers of Arylsulfatase A (ASA1): LOPAC Validation Assay (AID 720538); as to activity change, positive = activation: 0% is about no effect
# Conditions: ASA enzyme activity, LOPAC qHTS enhancer assay; series mostly up to 57.5 µM; activity change, positive = activation: at the top concentration
# Summary of the method: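 Read-out: fluorescence at Ex=525/Em=598 nm after 1N NaOH final stop. Patient fibroblasts carrying ASA-I179S had 48h compound exposure, then 14h room-temperature pNCS hydrolysis (0.5mM final) in lysis buffer. Signal increase = enhanced activity.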
# Chain of Arylsulfatase A (Homo sapiens) (P15289 whole entry, looked up): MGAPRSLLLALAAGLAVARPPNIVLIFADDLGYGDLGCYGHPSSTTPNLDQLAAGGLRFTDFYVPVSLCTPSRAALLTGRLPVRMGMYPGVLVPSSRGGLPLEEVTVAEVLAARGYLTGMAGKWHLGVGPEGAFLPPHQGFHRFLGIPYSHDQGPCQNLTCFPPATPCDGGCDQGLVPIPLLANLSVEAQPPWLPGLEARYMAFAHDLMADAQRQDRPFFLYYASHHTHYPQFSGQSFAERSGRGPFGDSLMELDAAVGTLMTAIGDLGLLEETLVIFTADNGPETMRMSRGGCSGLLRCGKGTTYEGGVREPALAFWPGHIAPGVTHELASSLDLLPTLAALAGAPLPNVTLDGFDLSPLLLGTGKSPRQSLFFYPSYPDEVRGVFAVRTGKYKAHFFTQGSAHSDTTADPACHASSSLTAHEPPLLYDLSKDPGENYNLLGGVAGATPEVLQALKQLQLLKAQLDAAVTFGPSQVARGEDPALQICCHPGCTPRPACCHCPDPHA
Structure (SMILES),"activity change, positive = activation [%]",outcome
CCN1CCCC1CNC(=O)c1cc(S(N)(=O)=O)ccc1OC (centres undefined),-54.7,
CC(C)NCC(O)c1ccc(NS(C)(=O)=O)cc1 (centres undefined),-16.9,
OCc1ccc(-c2nn(Cc3ccccc3)c3ccccc23)o1,-33.5,
CC1=C(C(=O)O)N2C(=O)[C@@H](NC(=O)C(N)c3ccccc3)[C@H]2SC1 (some centres undefined),,inactive
CCN(CC)CC#CCOC(=O)C(O)(c1ccccc1)C1CCCCC1 (centres undefined),-17.3,
CC1CC2C3CCC4=CC(=O)C=C[C@]4(C)[C@@]3(F)[C@@H](O)C[C@]2(C)[C@@]1(O)C(=O)CO (some centres undefined),18.6,

# Test system: not listed separately
# Assay: qHTS for compounds that reverse cellular toxicity of Amyloid beta (A-beta) peptide in yeast: LOPAC Validation Assay (AID 720559);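 also: plate controls were DMSO for no effect and equimolar ferric chloride plus clioquinol rescue for full effect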
# Conditions: yeast expressing A-beta; series mostly up to 46.1 µM; growth rescue, positive = activation: at the top concentration
# Summary of the method: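 OD600 growth readout after 48 hr at 30 C; A-beta-toxic yeast plus pinned compounds in medium. Normalization: DMSO = negative, equimolar FeCl3 + clioquinol = positive.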
row,Structure (SMILES),"growth rescue, positive = activation [%]"
1,CCN1CCCC1CNC(=O)c1cc(S(N)(=O)=O)ccc1OC (centres undefined),-2.45
2,CC(C)NCC(O)c1ccc(NS(C)(=O)=O)cc1 (centres undefined),-4.66
3,O=C(O)C1CCCN(CCC=C(c2ccccc2)c2ccccc2)C1 (centres undefined),-6.04
4,NC(=O)c1ccc2[nH]ccc2c1,-1.73
5,OCc1ccc(-c2nn(Cc3ccccc3)c3ccccc23)o1,7.36
6,CC1=C(C(=O)O)N2C(=O)[C@@H](NC(=O)C(N)c3ccccc3)[C@H]2SC1 (some centres undefined),-0.896
7,CCN(CC)CC#CCOC(=O)C(O)(c1ccccc1)C1CCCCC1 (centres undefined),-3.02
8,CC1CC2C3CCC4=CC(=O)C=C[C@]4(C)[C@@]3(F)[C@@H](O)C[C@]2(C)[C@@]1(O)C(=O)CO (some centres undefined),-5.01
